# Bioassay records (PubChem BioAssay)
# Shown are actives, neighbours in structure and some others; about 12% of the full set was active somewhere.
# Sfp PPTase inh – inhibitors of Bacillus subtilis Sfp phosphopantetheinyl transferase; Biochemical Sfp PPTase activity, qHTS; Q9F4F7; Potency, µM, without a hit: largest response in the series, negative = inhibition, actives largely listed as inhibitors; 3.5% of 310,000 active;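 further: the enzyme is Sfp with the accession as filed and its product quenches rhodamine fluorescence; 0% = enzyme reaction without inhibitor and -100% = no enzyme wells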
#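 Reaction rates are the 30-min fluorescence difference (ex 525, em 598 nm) in wells containing 15 nM Sfp, 5 uM rhodamine-CoA and 12.5 uM BHQ-2-YbbR at pH 7.6 with 10 mM MgCl2.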
# L3MBTL1 inh – blocks human L3MBTL1 | 0.66% of 230,000 active | AlphaScreen L3MBTL1–H3K9me1 peptide binding | AID 485360 | Potency, µM (top dose mostly 57.1 µM), without a hit: at the top dose activity, negative = inhibition, hits mostly inhibitors | Q9Y468; further: on the % scale 0 is the no-effect control and ±100 the full control effect; nearly all actives have a fitted effect of over 60% in size
#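 AlphaScreen proximity signal between nickel-chelate acceptor and streptavidin donor beads (final 10 ug/mL) reports binding of 50 nM L3MBTL1 to 75 nM biotin-H3 K9me1 peptide; complex incubated with compounds 30 min at room temperature; cefsulodin titration as control.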
# JMJD2A Tudor inh – blocks the human JMJD2A Tudor domain | O75164 | AlphaScreen JMJD2A-Tudor / H3K4me3 peptide binding | Potency, µM (highest dose often 114 µM), inactives show at the top dose activity change, negative = inhibition, hits mostly inhibitors | 4.4% of 390,000 active | AID 504339; further: on the % scale 0 is the no-effect control and ±100 the full control effect; nearly all actives have a fitted effect of over 50% in size
# HP1b binding inh – inhibitors of HP1-beta chromodomain binding to methylated histone tails. P83916. AlphaScreen HP1-beta / biotin-H3K9me3 peptide binding. Potency, µM (series often up to 114 µM), for the others: at the top dose activity change, negative = inhibition, hits mostly inhibitors. 0.56% of 390,000 active; further: nearly all actives have a fitted effect of over 70% in size
# Target sequence (P83916 whole entry, looked up): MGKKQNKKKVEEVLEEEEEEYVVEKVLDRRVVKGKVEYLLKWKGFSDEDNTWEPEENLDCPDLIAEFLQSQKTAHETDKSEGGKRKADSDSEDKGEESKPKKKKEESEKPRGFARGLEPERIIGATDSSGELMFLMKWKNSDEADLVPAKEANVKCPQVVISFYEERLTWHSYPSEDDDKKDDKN
#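 Compound inhibition of the preformed complex between 50 nM HP1-beta and 50 nM biotinylated H3K9me3 peptide was read by AlphaScreen. Buffer was PBS pH 7.4 with 0.01% Tween-20. Incubations ran 30 min at room temperature, with 10 ug/mL donor/acceptor beads.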
# BAZ2B block – inhibitors of human BAZ2B bromodomain; AlphaScreen BAZ2B-H3K14Ac peptide displacement; Potency, µM (highest dose often 114 µM), inactives show at the top dose activity change, negative = inhibition, most hits filed as inhibitors; 4.4% of 360,000 active; AID 504333; further: on the % scale 0 is the no-effect control and ±100 the full control effect; nearly all actives have a fitted effect of over 60% in size
#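 In this displacement format the biotinylated H3(5-23) peptide acetylated at Lys14 serves as ligand at 50 nM, with BAZ2B at 50 nM in PBS pH 7.4 containing 0.01% Tween-20. Donor and acceptor beads are 10 ug/mL final.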
# G9a inh – blocks human histone lysine methyltransferase G9a; Q96KQ7; G9a H3K9 monomethylation, AlphaScreen, 2 h; Potency, µM (top dose mostly 102 µM), without a hit: at the top dose activity, negative = inhibition, usual class: inhibitors; 8.8% of 350,000 active; AID 504332; further: on the % scale 0 is the no-effect control and ±100 the full control effect; nearly all actives have a fitted effect of over 75% in size
# Target sequence (Q96KQ7 913-1193 limits assumed): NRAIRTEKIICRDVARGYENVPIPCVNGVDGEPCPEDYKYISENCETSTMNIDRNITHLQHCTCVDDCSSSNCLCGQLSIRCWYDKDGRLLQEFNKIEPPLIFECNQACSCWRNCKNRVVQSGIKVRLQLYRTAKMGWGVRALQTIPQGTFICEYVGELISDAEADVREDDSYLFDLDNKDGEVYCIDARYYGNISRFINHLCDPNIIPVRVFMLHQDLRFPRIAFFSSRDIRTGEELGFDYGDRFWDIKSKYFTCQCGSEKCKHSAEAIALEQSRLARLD
#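 Methyltransferase reactions run at room temperature for 2 h (20 nM enzyme, 500 nM biotin-H3K9 peptide, 20 uM SAM) after a 15 min compound preincubation; product detected by AlphaScreen beads and anti-H3K9me1 antibody.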
# * = called active by the depositor; ? = inconclusive; / = no result shown; [ ] = another dose, or the depositor's remark. The call rests on the fitted dose curve; in most records, active means well fitted curve in the direction sought with a large enough effect; inconclusive means small, poorly fitted or top-dose-only effect, or another doubt; inactive means no such curve, though single readings can be large; an effect the other way counts as inactive or inconclusive. Potency means the concentration at half of the fitted maximal effect.
SMILES,Sfp PPTase inh,L3MBTL1 inh,JMJD2A Tudor inh,HP1b binding inh,BAZ2B block,G9a inh
O=C(CC1C(=O)NCCN1Cc1cccc(F)c1)NC1CCCCCC1 (stereo unspecified),5%,/,-1%,30%,-15%,?
Nn1c(SCC(=O)NCCCc2ccccc2)nnc1-c1cccnc1,-1%,-4%,5%,45%,-2%,50µM*
Cc1cc(C(=O)COc2ccccc2C(N)=O)c(C)n1C,9%,25%,-15%,15%,/,-20%
Cc1noc(/C=C/c2ccccc2F)c1S(=O)(=O)N1CCC(C(=O)N(C)Cc2ccco2)CC1,/,/,-11%,17%[57 µM],-6%,2%[59 µM]
COc1cc(NC(=O)N2CCC(CN3CCOCC3)CC2)cc(OC)c1OC,/,/,9%,44%,-1%,7%[59 µM]
CC[C@H](C)[C@H](NC(=O)[C@H](CO)NC(=O)[C@H](C)NC(=O)[C@H](C)NC(=O)[C@H](CCC(N)=O)NC(=O)[C@H](CCCCN)NC(=O)[C@H](CCCN=C(N)N)NC(=O)[C@@H](N)CS)C(=O)N[C@@H](CCCCN)C(=O)N[C@H](C(=O)N[C@@H](C)C(=O)N[C@H](C(=O)N[C@@H](CO)C(=O)O)C(C)C)C(C)C,4%,/,/,/,/,/
CS(=O)(=O)Nc1ccc(C(=O)NCCSCc2ccco2)cc1,-11%,?,-14%,19%,5%,-26%[59 µM]
COc1cc(O)c(C(CCN2CCCC(C)C2)c2ccc(N(C)C)cc2)c(OC)c1 (stereo unspecified),-7%,/,25µM*,?,40µM*,?
COc1ccc(CNC(=O)C(c2ccc(C)o2)N(C(=O)c2snc(C(N)=O)c2N)c2ccccc2OC)cc1 (stereo unspecified),1%,/,-15%,-14%,-15%,50µM*
CCOC(=O)C1CCN(Cc2cc(Cl)c3ccccc3c2O)CC1,?,/,-21%,-9%,?,45µM*
CSc1nsc(SCC(=O)Nc2ccc(O)c(C(=O)O)c2)n1,-28%,/,-13%,27%,-14%,40µM*
COc1ccccc1C(=O)NNC(=O)C(=O)NC(C)(C)C,-7%,/,-10%,56%,89µM*,-22%
Cc1ccc(S(=O)(=O)c2cn(CC(=O)Nc3ccc(F)cc3)c3cc4c(cc3c2=O)OCO4)cc1,/,/,0%,43%,1%,-4%[59 µM]
CCOCCCNC(=O)c1ccc2c(c1)NC(=O)C(CS(=O)(=O)Cc1ccc(F)cc1Cl)N2 (stereo unspecified),/,/,-13%,33%,?,?
CCS(=O)(=O)c1ccc2c(c1)N(S(=O)(=O)c1ccc(OC)cc1)CC(C(=O)O)O2 (stereo unspecified),22%,1%,-14%,34%,-36%[57.1 µM],65%[59 µM]
COc1ccc2[nH]c(=O)c(CNc3ccccc3OC)cc2c1,16µM*,-2%,?,-15%,?,35µM*
CC(=O)N1CCN(C(=S)c2ccc(Cl)cc2)CC1,7.1µM*,29%,-7%,?,41%,25µM*
COc1ccc(SCCN2CCN(CCc3ccccc3)CCC2=O)cc1,-12%,/,255%,390%,/,/
Cc1ccc(-n2nc(C)c3nc(CCC(=O)Nc4cccc(C)c4C)c(=O)n(C)c32)cc1,/,/,1%,17%,-10%,-4%[12.7 µM]
Cc1c(C(=O)O)cccc1-n1c(C)cc(C=O)c1C,7%,?,50µM*,1%,?,45µM*
CN(C)c1oc(/C=C/c2ccc(F)cc2)nc1C#N,/,/,-3%,15%,-9%,-25%[59 µM]
COc1ccc(C(=O)N2CCCC(CO)(Cc3ccccc3C)C2)o1 (stereo unspecified),-10%,/,-17%,-17%,-34%,79µM*
CCN1C(=O)/C(=C/c2nc3ccccc3c(=O)[nH]2)c2ccccc21,-1%,8%,-8%,13%,-29%,-2%[59 µM]
COc1ccc(N(CC(=O)NC(C)c2ccccc2)S(=O)(=O)c2c(C)nn(C)c2C)cc1 (stereo unspecified),/,/,-6%,44%,/,19%[59 µM]
COc1cc(CNc2ccc(N3CCCC3)cc2)cc(Cl)c1OC,14µM*,?,10µM*,14µM*,35µM*,3.5µM*
SMILES,Sfp PPTase inh,L3MBTL1 inh,JMJD2A Tudor inh,HP1b binding inh,BAZ2B block,G9a inh
COc1cc(/C=N/N2CCCCC2)cc([N+](=O)[O-])c1O,-2%,/,?,-21%,45µM*,50µM*
Fc1ccccc1OCCCCN1CCCCC1,-16%,-1%,79µM*,-12%,?,50µM*
Cc1n[nH]c(=O)c2c(NC(=O)CSc3nnc(-c4ccncc4)n3C)oc(C)c12,27%,/,?,30%,-1%,87%
COc1cc(OC)cc(C(=O)NC(C(=O)Nc2ccc(N3CCOCC3)cc2)C(C)C)c1 (stereo unspecified),/,-8%,-14%,13%,-3%,50µM*
CCN(CC)C(=S)SCC(=O)c1ccccc1,14%,13%,20%,58%,27%[57.1 µM],-1%
Cc1ccc(C)c(CSc2nc3ncccc3[nH]2)c1,/,/,-14%,26%,-9%,-32%[59 µM]
CCCCC(=O)NNC(=S)NC(=O)c1cccc([N+](=O)[O-])c1,-81%,-8%,22µM*,?,?,/
Cc1ccc([N+](=O)[O-])c(-c2n[nH]c(=S)n2-c2cccc(Cl)c2)c1,4%,-14%,?,7%,-39%,2µM*
COc1cc(C2/C(=C(/O)c3ccc(F)cc3)C(=O)C(=O)N2CCCC(=O)O)ccc1O (stereo unspecified),19%,0%,?,0%,56µM*,/
CN(c1ccccc1)c1ncccn1,/,/,0%,39%,/,/
O=C(C(NS(=O)(=O)c1cccs1)c1ccccc1)N1CCN(c2ccccc2)CC1 (stereo unspecified),2%,-4%,?,4%,?,45µM*
CC(=O)c1ccc(NC(=O)CSc2nccn2Cc2ccc3c(c2)OCO3)cc1,/,/,-32%,8%[57 µM],?,18%[59 µM]
CN(C)c1cccc(C(=O)Nc2nc3ccccc3[nH]2)c1,2%,/,45µM*,?,35µM*,50µM*
O=C1c2cccc3cccc(c23)C(=O)C1(O)O,/,/,45µM*,-24%,/,/
Cc1ccc2sc(N(Cc3cccnc3)C(=O)CCOc3ccccc3)nc2c1C,/,/,-4%,30%,-3%,9%[59 µM]
